Several values for one entry are separate records, joined by “and”; a condition that tells them apart may be missing. Identical values can stand only once. Activity calls are given as the source filed them.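 The calls were made as follows, unless noted: active = normalized viability below 100% at a tested concentration; inactive = the rest.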
What was measured:
[1] = test system: Aerobactin synthetase IucA (Klebsiella pneumoniae); assay: IucA aerobactin synthetase inhibitors, biochemical, Tocris library, absorbance (AID 1345561; call rule not given here;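 also: 100% = enzyme without compound and 0% = no enzyme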); details: purified IucA enzyme assay, absorbance (OD) read-out; stronger effect = lower value;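 tested at 8 µM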
[2] = sensitizers of A549 cells to miR-34 induction, primary screen, imaging, A549 dox-inducible miR-34, nuclei and caspase counts (AID 1347080;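 active = compounds whose cell count with miR-34 switched on is under 0.7 times the count with it off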); details: A549 miR-34 inducible, Hoechst nuclei count, 48 h
[3] = viability rescue of complex I mutant cybrids, primary screen, cell-based, galactose medium, ATP luminescence (AID 1645843;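 active = z-score of at least 1.8 in each of two replicates, scored against plate mean and spread of sample wells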;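 also: positive z means more ATP and so rescue of galactose-driven cybrid death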); details: complex I mutant cybrid cells, 72 h, stronger effect = higher value
[4] = survival rescue of mitochondrial mutant cells in low glucose, primary screen, MELAS cybrids, Rieske KO mouse fibroblasts, CellTiter-Glo (AID 1508586;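 active = mean z-score across replicates of 1.96 or higher in either the MELAS or the Rieske mutant cell line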;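 also: z relative to plate mean and SD of compound and empty wells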)
[5] = ovarian cancer cell viability with rucaparib, profiling panel, oncology-focused library, rucaparib conditional (AID 1508598); details: patient-derived ovarian cancer cells, CellTiter-Glo viability, 144 h, stronger effect = lower value
[6] = liver-stage malaria parasite growth inhibition, primary screen, cell-based, HepG2, luciferase luminescence, HepG2 viability (AID 624349; in the data active = parasite load remaining mostly below about 12%, no sharp cut-off; inactive = mostly above about 10%;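 also: 100% = mean of DMSO negative control wells on the same plate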); details: P. berghei liver stage in HepG2, luciferase luminescence, concentration not given here; parasite load remaining: stronger effect = lower value; viability: measured here: HepG2 viability without parasites
[7] = modifiers of HSF1 nuclear foci, imaging, Selleck Cancer Library (AID 1347162; in the data active = plate-normalised HSF1 focus index below about 0.46); details: human cells, at 10 µM; SSMD: measured here: HSF1 foci SSMD mean; cell count: measured here: cell number; plate-normalised HSF1 focus index: stronger effect = lower value
[8] = stronger effect = lower value, cell number ratio, induced over uninduced
[9] = measured here: relative caspase fold change +Dox/-Dox
[10] = measured here: total cells with miR-34 induction, stronger effect = lower value
[11] = measured here: total cells without miR-34 induction
[12] = MELAS cybrid survival, CellTiter-Glo 48 h, stronger effect = higher value
[13] = Rieske KO mouse fibroblast survival, CellTiter-Glo 72 h

With `O=C(O)CC/C=C\C[C@@H]1CO[C@H](c2ccccc2Cl)O[C@@H]1c1ccccc1O` as the compound, how does the remaining activity [1] read?
Its remaining activity is 75.4% (inactive).

And the fold change [2, 8]?
The fold change was 0.977 (inactive).

What about the fold change [2, 9] of the same compound?
The fold change was 0.805.

What about the cell count [2, 10] of the same compound?
The cell count was 8270.

And the cell count [2, 11]?
The cell count was 8470.

And the z-score [3]?
Its z-score is 6.17 (active).

For `CCCN(C/C=C/I)C1CCc2cccc(O)c2C1` (centres undefined), which remaining activity [1] is on record?
Its remaining activity is 123% (inactive).

What about the fold change [2, 8] of the same compound?
The fold change was 0.893 (inactive).

And the fold change [2, 9]?
The fold change was 1.14.

And the cell count [2, 10]?
The cell count was 8040.

What about the cell count [2, 11] of the same compound?
Its cell count is 9000.

What about the z-score [3] of the same compound?
Its z-score is -0.945 (inactive).

What does the source list for `Cc1ccc(-c2csc(NC(=O)c3ccccc3)n2)c(C)c1`?
remaining activity [1]: 101% (inactive); fold change [2, 8]: 0.855 (inactive) and 0.98 (inactive); fold change [2, 9]: 0.603 and 0.953; cell count [2, 10]: 6970 and 3650; cell count [2, 11]: 8160 and 3730; z-score [4, 12]: -0.247 (inactive); z-score [4, 13]: 0.265; viability ([5]; at 0.000305 µM, OCI-C5x cells, with rucaparib 10 µM, 100% = cells with rucaparib alone): 125% (inactive); viability ([5]; at 0.000305 µM, OCI-C5x cells, without rucaparib): 121% (inactive); viability ([5]; at 0.000305 µM, OCI-P5x cells, with rucaparib 20 µM, 100% = cells with rucaparib alone): 102% (inactive); viability ([5]; at 0.000305 µM, OCI-P5x cells, without rucaparib): 106% (inactive); viability ([5]; at 0.00122 µM, OCI-C5x cells, with rucaparib 10 µM, 100% = cells with rucaparib alone): 119% (inactive); viability ([5]; at 0.00122 µM, OCI-C5x cells, without rucaparib): 117% (inactive); viability ([5]; at 0.00122 µM, OCI-P5x cells, with rucaparib 20 µM, 100% = cells with rucaparib alone): 99.9% (active); viability ([5]; at 0.00122 µM, OCI-P5x cells, without rucaparib): 101% (inactive); viability ([5]; at 0.00488 µM, OCI-C5x cells, with rucaparib 10 µM, 100% = cells with rucaparib alone): 132% (inactive); viability ([5]; at 0.00488 µM, OCI-C5x cells, without rucaparib): 125% (inactive); viability ([5]; at 0.00488 µM, OCI-P5x cells, with rucaparib 20 µM, 100% = cells with rucaparib alone): 98.6% (active); viability ([5]; at 0.00488 µM, OCI-P5x cells, without rucaparib): 105% (inactive); viability ([5]; at 0.0195 µM, OCI-C5x cells, with rucaparib 10 µM, 100% = cells with rucaparib alone): 115% (inactive); viability ([5]; at 0.0195 µM, OCI-C5x cells, without rucaparib): 113% (inactive); viability ([5]; at 0.0195 µM, OCI-P5x cells, with rucaparib 20 µM, 100% = cells with rucaparib alone): 102% (inactive); viability ([5]; at 0.0195 µM, OCI-P5x cells, without rucaparib): 98.4% (active); viability ([5]; at 0.0781 µM, OCI-C5x cells, with rucaparib 10 µM, 100% = cells with rucaparib alone): 125% (inactive); viability ([5]; at 0.0781 µM, OCI-C5x cells, without rucaparib): 117% (inactive); viability ([5]; at 0.0781 µM, OCI-P5x cells, with rucaparib 20 µM, 100% = cells with rucaparib alone): 103% (inactive); viability ([5]; at 0.0781 µM, OCI-P5x cells, without rucaparib): 103% (inactive); viability ([5]; at 0.313 µM, OCI-C5x cells, with rucaparib 10 µM, 100% = cells with rucaparib alone): 123% (inactive); viability ([5]; at 0.313 µM, OCI-C5x cells, without rucaparib): 116% (inactive); viability ([5]; at 0.313 µM, OCI-P5x cells, with rucaparib 20 µM, 100% = cells with rucaparib alone): 100% (inactive); viability ([5]; at 0.313 µM, OCI-P5x cells, without rucaparib): 99.4% (active); viability ([5]; at 1.25 µM, OCI-C5x cells, with rucaparib 10 µM, 100% = cells with rucaparib alone): 131% (inactive); viability ([5]; at 1.25 µM, OCI-C5x cells, without rucaparib): 112% (inactive); viability ([5]; at 1.25 µM, OCI-P5x cells, with rucaparib 20 µM, 100% = cells with rucaparib alone): 98.2% (active); viability ([5]; at 1.25 µM, OCI-P5x cells, without rucaparib): 103% (inactive); viability ([5]; at 5 µM, OCI-C5x cells, with rucaparib 10 µM, 100% = cells with rucaparib alone): 155% (inactive); viability ([5]; at 5 µM, OCI-C5x cells, without rucaparib): 115% (inactive); viability ([5]; at 5 µM, OCI-P5x cells, with rucaparib 20 µM, 100% = cells with rucaparib alone): 91.8% (active); viability ([5]; at 5 µM, OCI-P5x cells, without rucaparib): 100% (inactive); z-score [3]: -0.675 (inactive)

What does the source list for `CCCCCCCCCCCCCCCCn1cc[n+](Cc2ccccc2)c1C`?
parasite load remaining [6]: 41.6% (inactive); viability [6]: 156%; remaining activity [1]: 93.9% (inactive); fold change [2, 8]: 0.951 (inactive) and 0.701 (inactive); fold change [2, 9]: 0.478 and 0.77; cell count [2, 10]: 1020 and 275; cell count [2, 11]: 1080 and 392; z-score [4, 12]: 0.978 (inactive); z-score [4, 13]: -3.72; z-score [3]: -0.7 (inactive)

With `Cc1nn(-c2ccccc2)c(C)c1/C=N/N1CCN(Cc2ccccc2)CC1` as the compound, how does the remaining activity [1] read?
The remaining activity was 122% (inactive).

And the fold change [2, 8]?
Its fold change is 1.03 (inactive).

What about the fold change [2, 9] of the same compound?
The fold change was 0.466.

And the cell count [2, 10]?
The cell count was 8730.

And the cell count [2, 11]?
The cell count was 8510.

And the SSMD [7]?
Its SSMD is 3.26.

What about the cell count [7] of the same compound?
Its cell count is 6930.

And the plate-normalised HSF1 focus index [7]?
Its plate-normalised HSF1 focus index is 1.18 (inactive).

And the z-score [3]?
Its z-score is -0.095 (inactive).

What does the source list for `O=C(CCCCCN1C(=O)c2cccc3cccc(c23)C1=O)NO`?
remaining activity [1]: 87.2% (inactive); fold change [2, 8]: 0.869 (inactive) and 1.23 (inactive); fold change [2, 9]: 0.881 and 1.17; cell count [2, 10]: 1710 and 2290; cell count [2, 11]: 1970 and 1860; z-score [4, 12]: 1.18 (inactive); z-score [4, 13]: 1.2; z-score [3]: -0.53 (inactive)
